Hits are enriched below; roughly 3.9% of the tested compounds scored in any of these assays.
WT yeast gro inh – growth inhibition of WT yeast, mitochondrial fusion screen | AID 1362 | inhibition, % at 10 µM | mitochondrial fusion phenotypic screen, WT strain | hit rate 2.1% among 190,000; in the data active = inhibition above about 58%; tested in S. cerevisiae
SKKanGAS inh – blocks kanamycin growth of S. pyogenes SKKanGAS strain; BacTiter-Glo, 6 h; inhibition, % at 7.5 µM; hit rate 1.3% among 300,000; AID 1662;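 active = mean replicate score, as percent of positive control median, at least 50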;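 note: strain carries kanamycin resistance gene driven by streptokinase promoter and grows in 40 µg/ml kanamycin; loss of luminescence reflects streptokinase promoter inhibition or plain growth inhibition; 0% = median of DMSO wells and 100% = positive control at its reference dose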
Platelet DG rel – modulates dense granule release in human platelets | inhibition, %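 (compounds screened at 7.5 µM in platelet-rich plasma)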 | human platelet-rich plasma, SFLLRN dense granule ATP release, luminescence | hit rate 0.22% among 300,000;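 active = mean replicate score, as percent of positive control, at or above 50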
PHOSPHO1 block – PHOSPHO1 (human) inhibition; Q8TCT1; recombinant PHOSPHO1, absorbance phosphatase assay; inhibition, % at 13.3 µM; hit rate 1.1% among 290,000; AID 1565; in the data active = inhibition above about 60%
Target sequence (Q8TCT1 whole entry, looked up): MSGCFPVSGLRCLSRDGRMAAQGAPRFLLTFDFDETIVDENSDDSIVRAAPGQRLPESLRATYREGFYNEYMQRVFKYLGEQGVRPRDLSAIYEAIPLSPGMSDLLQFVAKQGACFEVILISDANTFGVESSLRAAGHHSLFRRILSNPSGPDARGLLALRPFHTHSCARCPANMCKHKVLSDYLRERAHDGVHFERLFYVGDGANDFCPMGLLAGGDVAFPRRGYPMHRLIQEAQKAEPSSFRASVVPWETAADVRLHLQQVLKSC
Rtt109 HAT inh – C. albicans Rtt109 histone acetyltransferase inhibition. hit rate 0.16% among 330,000. AID 540336. Q5AAJ8. purified Rtt109/Vps75, ThioGlo CoA-SH fluorescence, 4 h. inhibition, % at 34.9 µM;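 active = inhibition of at least 50% in every replicate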
Target sequence (Q5AAJ8 whole entry, looked up): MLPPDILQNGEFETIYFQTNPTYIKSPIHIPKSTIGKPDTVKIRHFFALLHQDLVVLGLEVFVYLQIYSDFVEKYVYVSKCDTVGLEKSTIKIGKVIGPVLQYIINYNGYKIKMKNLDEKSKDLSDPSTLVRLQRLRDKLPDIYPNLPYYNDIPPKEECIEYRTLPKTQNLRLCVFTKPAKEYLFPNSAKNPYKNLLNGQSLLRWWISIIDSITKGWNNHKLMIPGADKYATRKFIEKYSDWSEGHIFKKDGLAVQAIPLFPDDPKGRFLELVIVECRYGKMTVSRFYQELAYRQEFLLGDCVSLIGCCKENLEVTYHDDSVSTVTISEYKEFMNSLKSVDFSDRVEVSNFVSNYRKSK
TPT1 inh – inhibitors of Candida albicans tRNA 2'-phosphotransferase TPT1 | recombinant caTPT1, FP RNA substrate dephosphorylation | inhibition, % at 5 µM | AID 1962 | hit rate 0.81% among 300,000;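 active = inhibition above the mean of all tested compounds plus 3 SD, set per screening campaign, cut at about 24% in these data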;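 note: plate controls were DMSO alone for no effect and ferristatin control at 100 nM for full effect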
* = called active by the depositor; . = no result given; ! = a repeat was not active.

SMILES	WT yeast gro inh	SKKanGAS inh	Platelet DG rel	PHOSPHO1 block	Rtt109 HAT inh	TPT1 inh
CCOC(=O)c1c(/N=C/C2C(=O)CCCC2=O)sc2c1CCCC2	2.8	3.2	-0.4	-21.6	0.8	-7.6
CC(=O)C1=C(C)NC(SCC(N)=O)=C(C#N)C1c1ccco1 (centres undefined)	24.4	-6.4	-0.3	-53.8	3.5	0.5
Cc1nn(C(C)(C)C)c(OC(=O)c2cccs2)c1Sc1ccccc1	82.9*	5.8	0.5	15.0	3.4	-1.7
CCOC(=O)C1CCN(S(=O)(=O)c2cccc(-c3cn4ccccc4n3)c2)CC1	-1.6	-3.5	13.6	84.1*	-2.1	4.0
Clc1ccc(C(c2nnnn2C2CCCCC2)N(Cc2cccnc2)Cc2ccco2)cc1 (centres undefined)	70.2*	40.6	22.5	1.5	-1.9	.
O=C1c2ccccc2C(=O)c2c1cccc2N1CCCC1	21.0	14.6	7.3	-29.3	1.3	-6.1
Cn1c(=O)[nH]c(=O)c2c1nc(N1CCCCCC1)n2CC(N)=O	-15.0	1.9	69.8*	-3.5	3.0	-5.8
Cc1ccc2[nH]c(=S)cc(C)c2c1	11.1	0.5	-1.4	88.7*	-3.2	2.7
CC(Sc1nnc(Cc2cccs2)n1C1CC1)C(=O)NC1CCS(=O)(=O)C1 (centres undefined)	.	.	.	.	5.7	.
CCn1c2ccccc2c2nnc(SCC(=O)Nc3c(C)n(C)n(-c4ccccc4)c3=O)nc21	-1.7	14.2	3.6	30.0	15.8	-4.6
Cc1nn(C2CCS(=O)(=O)C2)c(C)c1CN(C)C(=O)c1ccc(Cl)cc1 (centres undefined)	.	.	.	.	-6.2	.
COc1ccc(NC(=O)c2cccc(-c3ccc(O)cc3)c2)cn1	.	52.9*	-2.5	30.7	15.4	-43.1
CCOC(=O)c1c(C)nc2ccc(Cl)cc2c1-c1ccccc1	63.8*	1.1	17.4	1.0	-3.6	0.6
COc1ccc(C(=O)NC(=S)N2CCCCC2)cc1	19.6	-3.5	-0.2	55.8	7.9	2.8
O=C(COC(=O)c1ccc(Br)o1)c1ccc(S(=O)(=O)N2CCCCC2)cc1	.	.	.	.	12.3	.
COc1ccccc1-n1c(-c2ccccc2)c[n+]2c1CCc1ccccc1-2	63.4*!	-4.8	0.6	12.2	-4.7	-0.3
O=C(O)c1cccc(S(=O)(=O)Nc2cccc(S(=O)(=O)N3CCCC3)c2)c1	.	.	.	.	-2.2	.
O=S(=O)(N1CCCCC1)N1CCN(c2cc(Cl)ccc2Cl)CC1	73.6*	-9.6	-0.5	42.9	1.7	-3.3
O=C(/C=C/c1ccc([N+](=O)[O-])cc1)c1ccco1	.	-3.5	-9.6	23.5	-9.0	-1.2
CC(=O)C1=C(C)NC(SCC(=O)c2ccc(Cl)c(Cl)c2)=C(C#N)C1c1ccco1 (centres undefined)	.	56.1*	-0.7	75.6*	-0.9	19.9
CCC(C)Nc1nc(N)c([N+](=O)[O-])c(Nc2ccccc2OC)n1 (centres undefined)	.	1.5	-17.0	-12.7	-6.5	1.1
COc1ccc(S(=O)(=O)NCCCN2CCCC2=O)cc1OC	.	-1.4	-14.0	38.1	2.5	-5.3
COc1ccc(C(=O)Nc2cccc(C(=O)N3CCCCC3)c2)cc1	.	-0.8	-10.6	65.8*	-2.3	0.4
CCOC(=O)C1CCN(S(=O)(=O)c2cccc(-c3cn4cc(Cl)ccc4n3)c2)CC1	17.9	5.0	0.7	96.9*	0.3	-1.3
Cc1[nH][nH]c(=O)c1C(c1ccc(-c2cccc(Cl)c2)o1)c1c(C)[nH][nH]c1=O	.	4.8	4.1	-88.6	-0.2	1.3
SMILES	WT yeast gro inh	SKKanGAS inh	Platelet DG rel	PHOSPHO1 block	Rtt109 HAT inh	TPT1 inh
CCn1c(SCc2ccc(F)cc2)nc2ccccc2c1=O	.	51.0*	2.8	20.3	1.1	-5.5
CCCCOc1ccc(C2(C)NC(=O)NC2=O)cc1 (centres undefined)	.	-1.9	8.4	13.5	0.1	-0.2
O=C(Cc1ccc(Cl)cc1)NC(=S)Nc1ccccc1N1CCOCC1	62.2*	.	.	-4.5	7.7	-1.4
Cc1ccc(NC(=O)Cc2nnc(SCC(=O)c3ccc(Br)cc3)n2C)cc1Cl	7.5	0.0	-3.9	77.7*	.	-5.6
CC(C)(C)c1cc(Cl)c(O)c(NC(=S)NC(=O)c2cccnc2)c1	10.1	81.6*	2.3	-20.5	2.0	0.4
CCCCCN(C(=O)CCC(=O)OCC(=O)N(C)Cc1ccccc1C)c1c(N)n(CCCC)c(=O)[nH]c1=O	.	1.1	2.6	.	31.5	1.2
CCOc1ccc(C2CC(c3ccc(CC)cc3)n3nc(N)nc3N2)cc1 (centres undefined)	13.3	1.3	4.7	62.4*	1.0	-3.1
CC(=O)Nc1ccc(C(=O)CSc2nnc(-c3ccc(O)cc3)n2CC2CCCO2)cc1 (centres undefined)	-33.9	-0.4	-7.7	65.3*	5.9	-3.5
CN(CCc1ccccc1)C1CCCN(C(=O)Cn2cccn2)C1 (centres undefined)	.	1.9	-2.8	31.3	-25.2	-2.6
COc1ccc(-n2cccc2/C=C/[N+](=O)[O-])cc1	70.5*	25.8	-1.2	-9.8	-7.1	5.1
CCOC(=O)C1(CC)CC(CSc2nc3ccccc3[nH]2)OC1=O (centres undefined)	5.6	-3.4	1.0	-8.4	10.9	-2.2
COc1ccc(/C=C/C(=O)NC(=S)NNC(=O)Cc2cccs2)cc1OC	6.1	67.1*	-1.5	97.9*	.	-1.1
Cc1cc([N+](=O)[O-])nn1CC(=O)NNC(=S)Nc1ccc(Cl)cc1	-2.8	-12.2	0.2	93.0*	-2.1	-4.1
CCc1ccc2c(COC(=O)C3CSC4(C)CCC(=O)N34)cc(=O)oc2c1 (centres undefined)	.	.	.	.	-1.7	.
CC(=O)Nc1ccc(OCc2cccc([N+](=O)[O-])c2)cc1	4.7	0.4	0.6	51.4	58.0*	-3.0
CCCOC(=O)c1ccc(Oc2cn[nH]c2-c2ccc(OC)cc2O)cc1	78.5*	59.1*	-42.1	2.6	-0.3	-3.9
Cc1ccc(CSc2ncnc3c2cnn3Cc2ccccc2)cc1C	28.2	25.7	0.1	-6.8	-9.0	-1.7
COc1ccccc1-n1cnnc1SCC(=O)Nc1cc(C(C)(C)C)nn1-c1ccccc1	78.1*	-0.6	-3.3	0.9	26.9	0.6
COC(=O)Cc1ccc(NC(=S)NCCSc2ccc(C)cc2)cc1	68.1*	-8.0	0.8	39.4	13.8	4.1
O=C(C=CC(=O)OC1CCCCC1)OC1CCCCC1	.	.	.	.	0.2	.
N/C(=N\OC(=O)C12CC3CC(CC(C3)C1)C2)c1ccccc1	86.6*	-14.5	-8.5	45.8	7.9	0.9
COc1ccc(S(=O)(=O)NCC2CCCN(Cc3ccccc3Cl)C2)cc1 (centres undefined)	.	3.4	4.4	24.2	-0.1	1.2
CCOc1ccc(S(=O)(=O)Nc2cc(S(=O)(=O)N3CCOCC3)ccc2OC)cc1	.	.	.	.	-3.1	.
CCC(C)(C)C(=O)Nc1cc([N+](=O)[O-])ccc1Cl	-19.1	-12.4	11.7	3.2	10.2	-1.5
C=CCOc1c(Br)cc(/C=N/O)cc1OCC	-5.7	-0.4	15.4	3.9	-4.1	-9.7
Oc1ccc(Cl)cc1CNCc1ccc(C(F)(F)F)cc1	.	.	.	.	1.7	-2.5
C=C(C)COc1ccc(-c2ncncc2-c2ccc(Br)cc2)c(O)c1	.	9.0	-1.9	32.6	-4.8	-3.7
